Laboratory results from the supplement of paper PMC10849652.
Of roughly 7,900 targets only a part is listed; those with a hit were picked by preference. About 0.6% of all pairs of compound and target were hits.

UniProt Q9NQX7, sequence (Q9NQX7 whole entry, looked up): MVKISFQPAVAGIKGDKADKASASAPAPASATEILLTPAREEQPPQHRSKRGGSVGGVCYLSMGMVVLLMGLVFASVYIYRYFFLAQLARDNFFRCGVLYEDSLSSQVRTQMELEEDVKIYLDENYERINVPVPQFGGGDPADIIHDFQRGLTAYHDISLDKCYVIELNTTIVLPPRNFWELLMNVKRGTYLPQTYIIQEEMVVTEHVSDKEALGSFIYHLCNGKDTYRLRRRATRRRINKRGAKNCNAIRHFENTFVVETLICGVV
UniProt Q32MZ4, sequence (Q32MZ4 whole entry, looked up): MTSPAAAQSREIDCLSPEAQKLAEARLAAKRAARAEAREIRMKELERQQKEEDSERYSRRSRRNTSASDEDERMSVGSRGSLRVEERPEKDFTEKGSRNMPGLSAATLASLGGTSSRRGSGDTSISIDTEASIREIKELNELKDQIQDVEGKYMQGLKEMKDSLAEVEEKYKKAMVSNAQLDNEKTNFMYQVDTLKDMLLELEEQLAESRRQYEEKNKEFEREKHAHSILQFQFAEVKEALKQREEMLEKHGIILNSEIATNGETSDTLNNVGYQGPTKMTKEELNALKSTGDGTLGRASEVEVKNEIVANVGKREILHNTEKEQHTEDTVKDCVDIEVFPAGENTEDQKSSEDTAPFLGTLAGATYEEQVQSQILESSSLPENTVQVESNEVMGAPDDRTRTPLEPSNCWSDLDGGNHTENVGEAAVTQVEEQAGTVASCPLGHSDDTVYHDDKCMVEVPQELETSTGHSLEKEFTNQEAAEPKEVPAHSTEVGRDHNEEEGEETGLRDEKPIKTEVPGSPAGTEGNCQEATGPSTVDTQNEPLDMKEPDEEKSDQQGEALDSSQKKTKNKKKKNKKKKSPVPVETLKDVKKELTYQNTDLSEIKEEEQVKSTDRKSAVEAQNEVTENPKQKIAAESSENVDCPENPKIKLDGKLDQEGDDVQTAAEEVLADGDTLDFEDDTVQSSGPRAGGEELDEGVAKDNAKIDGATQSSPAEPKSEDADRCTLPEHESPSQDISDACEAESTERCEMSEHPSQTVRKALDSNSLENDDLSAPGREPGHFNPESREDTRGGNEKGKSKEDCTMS
UniProt Q8NHS3, sequence (Q8NHS3 whole entry, looked up): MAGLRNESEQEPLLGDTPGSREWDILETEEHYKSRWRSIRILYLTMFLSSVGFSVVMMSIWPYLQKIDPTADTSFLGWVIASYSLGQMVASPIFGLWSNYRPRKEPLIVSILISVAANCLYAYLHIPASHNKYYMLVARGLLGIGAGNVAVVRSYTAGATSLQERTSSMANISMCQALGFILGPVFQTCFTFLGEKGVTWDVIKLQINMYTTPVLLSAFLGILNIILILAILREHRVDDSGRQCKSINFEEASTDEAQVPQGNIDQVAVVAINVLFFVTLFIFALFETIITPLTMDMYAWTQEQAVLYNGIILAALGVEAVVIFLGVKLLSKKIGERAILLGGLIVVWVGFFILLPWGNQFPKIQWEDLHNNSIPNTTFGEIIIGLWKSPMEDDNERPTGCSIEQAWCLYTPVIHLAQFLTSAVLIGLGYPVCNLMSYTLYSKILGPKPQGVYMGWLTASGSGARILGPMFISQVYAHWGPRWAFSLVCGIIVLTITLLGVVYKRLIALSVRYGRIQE
UniProt Q9Y5V3, sequence (Q9Y5V3 whole entry, looked up): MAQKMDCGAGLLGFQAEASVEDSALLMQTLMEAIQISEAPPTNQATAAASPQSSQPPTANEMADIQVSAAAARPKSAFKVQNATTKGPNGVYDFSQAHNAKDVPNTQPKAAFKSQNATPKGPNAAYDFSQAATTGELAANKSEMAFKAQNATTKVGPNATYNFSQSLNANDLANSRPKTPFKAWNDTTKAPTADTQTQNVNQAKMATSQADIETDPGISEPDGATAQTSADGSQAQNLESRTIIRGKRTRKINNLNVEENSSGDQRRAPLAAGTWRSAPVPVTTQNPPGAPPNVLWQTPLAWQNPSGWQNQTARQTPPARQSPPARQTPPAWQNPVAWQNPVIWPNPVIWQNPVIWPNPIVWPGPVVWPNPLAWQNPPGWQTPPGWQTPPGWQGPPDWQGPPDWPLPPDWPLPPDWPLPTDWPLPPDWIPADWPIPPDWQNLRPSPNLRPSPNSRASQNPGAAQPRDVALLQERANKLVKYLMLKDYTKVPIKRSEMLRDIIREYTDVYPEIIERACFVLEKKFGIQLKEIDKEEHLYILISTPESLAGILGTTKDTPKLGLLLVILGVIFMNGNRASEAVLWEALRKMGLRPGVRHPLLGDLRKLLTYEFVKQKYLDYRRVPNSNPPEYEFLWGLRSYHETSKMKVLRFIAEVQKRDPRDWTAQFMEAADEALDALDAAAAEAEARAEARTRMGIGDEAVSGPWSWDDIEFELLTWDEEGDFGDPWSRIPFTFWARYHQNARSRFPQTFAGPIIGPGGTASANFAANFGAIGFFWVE
UniProt Q9BQK8, sequence (Q9BQK8 whole entry, looked up): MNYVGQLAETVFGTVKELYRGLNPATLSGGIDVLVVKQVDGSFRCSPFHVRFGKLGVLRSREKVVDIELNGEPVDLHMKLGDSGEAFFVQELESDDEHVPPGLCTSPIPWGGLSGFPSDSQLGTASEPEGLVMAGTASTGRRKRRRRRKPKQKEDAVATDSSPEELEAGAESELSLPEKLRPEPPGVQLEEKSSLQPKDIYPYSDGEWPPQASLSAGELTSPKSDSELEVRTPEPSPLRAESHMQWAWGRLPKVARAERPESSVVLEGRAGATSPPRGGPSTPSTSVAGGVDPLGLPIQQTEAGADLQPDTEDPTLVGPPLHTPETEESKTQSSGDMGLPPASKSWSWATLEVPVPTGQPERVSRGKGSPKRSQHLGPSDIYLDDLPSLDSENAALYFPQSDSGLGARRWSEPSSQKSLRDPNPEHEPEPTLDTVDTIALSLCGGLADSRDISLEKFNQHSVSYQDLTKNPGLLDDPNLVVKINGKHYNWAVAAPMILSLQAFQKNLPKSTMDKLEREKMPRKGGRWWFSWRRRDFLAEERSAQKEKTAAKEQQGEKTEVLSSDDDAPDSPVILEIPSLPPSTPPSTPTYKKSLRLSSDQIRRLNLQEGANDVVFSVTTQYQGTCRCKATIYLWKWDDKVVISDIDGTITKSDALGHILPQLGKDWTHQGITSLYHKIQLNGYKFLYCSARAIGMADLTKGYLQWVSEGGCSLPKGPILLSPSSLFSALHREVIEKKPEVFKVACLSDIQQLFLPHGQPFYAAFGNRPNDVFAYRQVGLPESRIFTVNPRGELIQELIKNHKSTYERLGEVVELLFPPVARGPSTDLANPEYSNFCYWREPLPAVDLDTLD
UniProt Q9H3U5, sequence (Q9H3U5 whole entry, looked up): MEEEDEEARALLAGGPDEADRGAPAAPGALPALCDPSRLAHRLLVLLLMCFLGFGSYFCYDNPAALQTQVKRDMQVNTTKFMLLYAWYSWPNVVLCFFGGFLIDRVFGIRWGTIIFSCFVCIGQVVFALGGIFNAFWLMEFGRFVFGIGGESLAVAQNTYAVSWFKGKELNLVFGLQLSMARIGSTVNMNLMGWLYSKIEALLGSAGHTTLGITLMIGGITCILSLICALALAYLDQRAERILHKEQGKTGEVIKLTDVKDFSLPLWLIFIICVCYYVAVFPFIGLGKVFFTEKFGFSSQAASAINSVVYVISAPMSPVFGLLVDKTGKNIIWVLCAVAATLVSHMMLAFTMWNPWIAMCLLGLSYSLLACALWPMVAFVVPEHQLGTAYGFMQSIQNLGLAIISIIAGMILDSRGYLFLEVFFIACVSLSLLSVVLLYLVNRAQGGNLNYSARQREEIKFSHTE
UniProt P13473, sequence (P13473 whole entry, looked up): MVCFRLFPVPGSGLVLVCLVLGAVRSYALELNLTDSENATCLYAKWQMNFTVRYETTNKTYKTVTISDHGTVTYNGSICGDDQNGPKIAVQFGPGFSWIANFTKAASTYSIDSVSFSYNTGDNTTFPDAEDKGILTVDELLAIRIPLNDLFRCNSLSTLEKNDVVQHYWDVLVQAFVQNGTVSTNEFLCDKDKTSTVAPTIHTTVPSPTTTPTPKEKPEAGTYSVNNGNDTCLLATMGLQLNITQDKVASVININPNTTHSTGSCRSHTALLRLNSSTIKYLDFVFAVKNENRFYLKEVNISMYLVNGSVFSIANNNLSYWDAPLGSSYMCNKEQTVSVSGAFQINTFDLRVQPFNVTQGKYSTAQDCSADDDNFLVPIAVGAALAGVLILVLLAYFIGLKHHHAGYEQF
UniProt Q9Y4K4, sequence (Q9Y4K4 whole entry, looked up): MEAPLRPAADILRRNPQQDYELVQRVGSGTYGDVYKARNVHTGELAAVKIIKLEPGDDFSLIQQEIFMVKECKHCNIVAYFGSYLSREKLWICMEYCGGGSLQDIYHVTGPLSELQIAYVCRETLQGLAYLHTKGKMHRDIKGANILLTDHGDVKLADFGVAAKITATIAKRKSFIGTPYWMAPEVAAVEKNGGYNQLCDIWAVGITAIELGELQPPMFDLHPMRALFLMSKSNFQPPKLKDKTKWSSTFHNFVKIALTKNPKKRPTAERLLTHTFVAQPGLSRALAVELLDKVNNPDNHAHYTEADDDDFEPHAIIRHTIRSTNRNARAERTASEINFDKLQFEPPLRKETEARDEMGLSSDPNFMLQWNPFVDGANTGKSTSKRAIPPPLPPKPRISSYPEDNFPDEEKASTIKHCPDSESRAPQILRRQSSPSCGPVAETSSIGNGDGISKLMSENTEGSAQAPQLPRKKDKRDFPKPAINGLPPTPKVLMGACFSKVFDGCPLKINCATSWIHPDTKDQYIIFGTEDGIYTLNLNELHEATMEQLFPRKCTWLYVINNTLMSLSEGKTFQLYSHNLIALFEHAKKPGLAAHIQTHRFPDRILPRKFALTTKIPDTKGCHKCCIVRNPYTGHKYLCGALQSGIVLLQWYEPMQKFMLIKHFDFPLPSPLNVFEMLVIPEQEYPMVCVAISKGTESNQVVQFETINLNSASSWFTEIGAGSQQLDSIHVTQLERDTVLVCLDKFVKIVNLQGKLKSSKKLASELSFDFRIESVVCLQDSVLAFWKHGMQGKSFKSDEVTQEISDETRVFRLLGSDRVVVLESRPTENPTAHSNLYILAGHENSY

What follows are targets tested with CS(=O)(=O)c1ccc(-c2cnc(N)c(C(=O)Nc3ccccc3)n2)cc1 (assay: log2 fold change, soluble protein after heating vs DMSO (PISA); higher = thermal stabilisation; K562 cells, 10 uM, 30 min; active = over 0.2 and 3.5 SD of the protein, either way, in both replicates (recomputed)).
Summary of the method: (§1)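 Values are thermal stability changes relative to control samples and are taken from duplicates. They are stated as log2 fold changes. Before quantification by TMTpro 16plex LC-MS/MS with equalised channel sums, K562 cells at 2×10^6 cells/mL were treated with 10 μM compound for 30 min, heated in aliquots for 3 min across 48°C-58°C, pooled, extracted in PBS with 0.5% NP-40 at 4°C, and centrifuged at 21,000xg for 90 min to give the soluble supernatant.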
In the case of MAGED1 isoform 2 (UniProt Q9Y5V3), the log2 fold change was -0.012 (inactive). With LSR isoform 3 (UniProt Q86X29) the log2 fold change was 0.052 (inactive). In the case of MFSD12 isoform 3 (UniProt Q6NUT3), the log2 fold change was 0.17 (inactive). MFSD1 isoform 6 (UniProt Q9H3U5) was tested, and the log2 fold change was 0.035 (inactive). For ITM2C (UniProt Q9NQX7), the log2 fold change was 0.117 (inactive). MAP4 isoform 5 (UniProt P27816) was tested, and the log2 fold change was 0.096 (inactive). IKZF1 isoform 2 (UniProt Q13422) was tested, and the log2 fold change was 0.081 (inactive). With LAPTM4B (UniProt Q86VI4) the log2 fold change was 0.012 (inactive). With MFAP3 (UniProt P55082) the log2 fold change was -0.012 (inactive). MAP4K5 (UniProt Q9Y4K4) was tested, and the log2 fold change was 0.019 (inactive). With KIF13A isoform 4 (UniProt Q9H1H9) the log2 fold change was -0.363 (inactive). KMT5A (UniProt Q9NQR1) was tested, and the log2 fold change was 0.018 (inactive). MAP4K2 (UniProt Q12851) was tested, and the log2 fold change was -0.032 (inactive). MAP4K4 isoform 6 (UniProt O95819) was tested, and the log2 fold change was -0.019 (inactive). For LPIN3 isoform 2 (UniProt Q9BQK8), the log2 fold change was 0.016 (inactive).

These targets were tested with C[C@@H](Oc1cc(-c2cnn(C3CCNCC3)c2)cnc1N)c1c(Cl)ccc(F)c1Cl [crizotinib] in the same assay as above.
Summary of the method: as §1
MAPK11 (UniProt Q15759) was tested, and the log2 fold change was -0.115 (inactive). MFSD8 (UniProt Q8NHS3) was tested, and the log2 fold change was -0.013 (inactive). With MAPK7 (UniProt Q13164) the log2 fold change was 0.773 (active). For LDLRAP1 (UniProt Q5SW96), the log2 fold change was 0.004 (inactive). LAMP2 isoform 2 (UniProt P13473) was tested, and the log2 fold change was -0.424 (active). With MAP2K5 (UniProt Q13163) the log2 fold change was -0.012 (inactive). For MAGEA8 (UniProt P43361), the log2 fold change was -0.003 (inactive). For ING5 (UniProt Q8WYH8), the log2 fold change was -0.36 (inactive). KIZ (UniProt Q2M2Z5) was tested, and the log2 fold change was -0.032 (inactive). In the case of IKZF1 (UniProt R9R4D9), the log2 fold change was 0.028 (inactive). For MGRN1 isoform 2 (UniProt O60291), the log2 fold change was -0.015 (inactive). In the case of MAPRE3 isoform 2 (UniProt Q9UPY8), the log2 fold change was 0.22 (inactive). ITPRID2 (UniProt P28290) was tested, and the log2 fold change was -0.201 (inactive). MBLAC1 (UniProt A4D2B0) was tested, and the log2 fold change was 0.038 (inactive). In the case of LRRFIP1 isoform 4 (UniProt Q32MZ4), the log2 fold change was 0.012 (inactive).

The targets below were run with C[C@@H]1COCCN1C2=NC(=NC(=C2)C3(CC3)S(=O)(=O)C)C4=C5C=CNC5=CC=C4 in the same assay as above.
Summary of the method: as §1
In the case of MAGED1 isoform 2 (UniProt Q9Y5V3), the log2 fold change was 0.096 (inactive). With MFSD1 isoform 6 (UniProt Q9H3U5) the log2 fold change was 0.076 (inactive). MFSD8 (UniProt Q8NHS3) was tested, and the log2 fold change was 0.04 (inactive). In the case of ITM2C (UniProt Q9NQX7), the log2 fold change was 0.239 (inactive). For MAPK7 (UniProt Q13164), the log2 fold change was 0.03 (inactive). In the case of KXD1 (UniProt Q9BQD3), the log2 fold change was 0.118 (inactive). In the case of MAP4 isoform 5 (UniProt P27816), the log2 fold change was -0.159 (inactive). With LAMP2 isoform 2 (UniProt P13473) the log2 fold change was 0.119 (inactive). For MFAP3 (UniProt P55082), the log2 fold change was 0.045 (inactive). In the case of MAP4K5 (UniProt Q9Y4K4), the log2 fold change was 0.072 (inactive). In the case of LEPROT (UniProt O15243), the log2 fold change was -0.149 (inactive). With ITPRID2 (UniProt P28290) the log2 fold change was 0.229 (inactive). With LRRFIP1 isoform 4 (UniProt Q32MZ4) the log2 fold change was 0.175 (inactive). With LPIN3 isoform 2 (UniProt Q9BQK8) the log2 fold change was 0.125 (inactive).

Each target was assayed with C[C@H](C1=CC=C(C=C1)C(=O)NC2=C3C=CNC3=NC=C2)N in the same assay as above.
Summary of the method: as §1
With MAGED1 isoform 2 (UniProt Q9Y5V3) the log2 fold change was 0.205 (inactive). LSR isoform 3 (UniProt Q86X29) was tested, and the log2 fold change was -0.138 (inactive). For MFSD12 isoform 3 (UniProt Q6NUT3), the log2 fold change was -0.213 (inactive). With MFSD1 isoform 6 (UniProt Q9H3U5) the log2 fold change was -0.03 (inactive). With MFSD8 (UniProt Q8NHS3) the log2 fold change was -0.023 (inactive). For ITM2C (UniProt Q9NQX7), the log2 fold change was 0.137 (inactive). IGFBP6 (UniProt P24592) was tested, and the log2 fold change was -0.035 (inactive). KXD1 (UniProt Q9BQD3) was tested, and the log2 fold change was -0.009 (inactive). In the case of IKZF1 isoform 2 (UniProt Q13422), the log2 fold change was 0.059 (inactive). In the case of LAMP2 isoform 2 (UniProt P13473), the log2 fold change was -0.051 (inactive). For MAP2K5 (UniProt Q13163), the log2 fold change was 0.072 (inactive). MAGEA8 (UniProt P43361) was tested, and the log2 fold change was 0.134 (inactive). In the case of ING5 (UniProt Q8WYH8), the log2 fold change was -0.018 (inactive). For MAP4K5 (UniProt Q9Y4K4), the log2 fold change was 0.24 (inactive). With KIF13A isoform 4 (UniProt Q9H1H9) the log2 fold change was -0.019 (inactive). For KIZ (UniProt Q2M2Z5), the log2 fold change was -0.115 (inactive). For IKZF1 (UniProt R9R4D9), the log2 fold change was -0.078 (inactive). For MGRN1 isoform 2 (UniProt O60291), the log2 fold change was 0.225 (inactive). With LEPROT (UniProt O15243) the log2 fold change was 0.083 (inactive). With MAPRE3 isoform 2 (UniProt Q9UPY8) the log2 fold change was 0.06 (inactive). For MBLAC1 (UniProt A4D2B0), the log2 fold change was -0.007 (inactive). For MAP4K2 (UniProt Q12851), the log2 fold change was -0.129 (inactive). For LRRFIP1 isoform 4 (UniProt Q32MZ4), the log2 fold change was 0.59 (inactive). In the case of MAP4K4 isoform 6 (UniProt O95819), the log2 fold change was -0.305 (inactive). In the case of LPIN3 isoform 2 (UniProt Q9BQK8), the log2 fold change was 0.011 (inactive).
